In all, about 38,000 compounds went through this assay and about 1,200 (3.2%) showed an effect of 50% or more. The median lay at about -58%. This excerpt belongs to a sample that is enriched for strong results.
tested on: Plasmodium falciparum; experiment: Calibr Malaria Delayed Death Assay SOP; assay type: functional, organism-based; set-up: scale not given: in the data most compounds retested in dose-response had high values; conditions: concentration 4.99e-06 (unit not given; other assays of the set use mol/L)

Row | Compound | Percent Effect [%]
1 | CN(C)S(=O)(=O)N1CC[C@]2(O)CCN(Cc3cccc(F)c3)C[C@@H]2C1 | 18.33
2 | CC(C)c1nccc(-c2nccn2CCS(C)(=O)=O)n1 | -2.25
3 | Cn1c(CN2CCOCC2)cc(=O)c(O)c1CN1CCCCC1 | -218.7
4 | COc1ccc(CN2CCCC2c2cccc(F)c2)c(OC)c1OC (stereo not given) | 58.64
5 | Cc1nc2c(c(NCc3nc4ccccc4s3)n1)CCNCC2 | 71.13
6 | Cc1nnc(NCC2(c3ccccc3)CCC2)c(C#N)c1C | -38.66
7 | COc1ccc2c(=O)ccn(CC(=O)O)c2c1 | -41.24
8 | Cc1c(C(C)NC2CCOCC2)cnn1-c1ccc(F)cc1F (stereo not given) | -4.766
9 | Cc1cc(F)c(S(=O)(=O)NCCCN2CCC(O)CC2)cc1F | -91.17
10 | O=C1CC2(CCN(CCCO)CC2)CN1Cc1ccc(F)c(F)c1 | -28.18
11 | NC(=O)c1ccc(CN2C(=O)C3(CCNCC3)Nc3ccccc32)cc1 | -6.416
12 | CC(C)c1nccn1CC1CCCN1Cc1nc2ccccc2n1C (stereo not given) | 20.35
13 | OC1(CN2CCCCC2)CCN(Cc2c[nH]c(CC3CCCC3)n2)C1 (stereo not given) | 52.98
14 | CCC(NC(N)=O)c1ccccc1OCC(=O)N1CCCC1 (stereo not given) | -42
15 | COCCC(=O)N1CCC2(CC1)CC(c1ccccc1)CN(C)C2 (stereo not given) | -5.324
16 | O=S(=O)(Nc1cnn(C2CCOCC2)c1)c1ccc(Br)cc1 | -25.25
17 | OC(COCc1cccs1)Cn1cc(Cl)cn1 (stereo not given) | -34.56
18 | CN(CCOCC1CC1)C(=O)Nc1ccc([S+](C)[O-])cc1 (stereo not given) | -126.1
19 | Cc1ccoc1-c1nnc(CN2CCn3c(nnc3C(C)C)C2)o1 | -39.14
20 | Cc1noc(CN2CCCC(Cn3nc(C)nc3C)C2)n1 (stereo not given) | -86.57
21 | O=C(C(CNCc1ccccc1O)c1ccccc1)N1CCOCC1 (stereo not given) | 14.02
22 | Cc1ccc(-c2nc(CNC(C)CCO)[nH]c2-c2ccccn2)cc1 (stereo not given) | 85.22
23 | CCN1CCN(c2ccc(F)cc2C(C)NCc2noc(C)n2)CC1 (stereo not given) | 52.85
24 | CC(NC(=O)c1ccc(Cl)cc1)c1nnc(SCC(=O)O)n1C (stereo not given) | -106.5

Row | Compound | Percent Effect [%]
25 | COc1cc(CNC(C)Cn2cccn2)cc(Cl)c1OC.Cl (stereo not given) | -39.22
26 | CC(=O)N1[C@H](Cn2cncn2)C[C@@H]2CN(CC3CC3)CC[C@@H]21.O=C(O)C(F)(F)F | -11.44
27 | COc1ncc(CN2C[C@@H]3CC[C@@](O)(c4ccc(C)cn4)[C@@H]3C2)cn1.O=C(O)CC(O)(CC(=O)O)C(=O)O | -80.6
28 | CN(Cc1ccco1)[C@@H]1CN(Cc2ccc(F)cc2)[C@@H]2CCCO[C@H]12.O=C(O)C(F)(F)F.O=C(O)C(F)(F)F | 54.29
29 | Cc1noc(C)c1CNCC1CCN(CC(O)c2ccccc2)CC1 (stereo not given) | 41.75
30 | CCN1CCC2(C=C(C(=O)N(C)C)c3ccccc32)CC1.O=C(O)C(F)(F)F | -5.162
31 | CCC(CNC1CCN(C(C)=O)CC1)Oc1cccc(C)c1 (stereo not given) | 51.47
32 | Cc1nc(CCCC(=O)Nc2cccc(N3CCNC3=O)c2)cs1 | -207.5
33 | Fc1cccc(C2(CNC3CCOC4(CCOCC4)C3)CCOCC2)c1 (stereo not given) | 39.6
34 | Cc1ccc(-c2ccc(=O)n(CC(=O)Nc3nccs3)n2)cc1 | -17.67
35 | Cc1cccc(C2(NC(=O)CCN3C(=O)CCC3=O)CCCC2)c1 | -32.71
36 | COCCN1CCC2(CC1)COc1ccccc1S(=O)(=O)N(C)C2 | -7.731
37 | CC1CCCN(CCCNC(=O)Cc2csc(-c3ccoc3)n2)C1 (stereo not given) | 9.027
38 | COCCn1ccc2c(C(=O)Nc3nc4c(s3)CCC4)cccc21 | -233.3
39 | Cc1n[nH]cc1C(=O)N1CCCC(c2cccc(-n3ccnc3)n2)C1 (stereo not given) | -34.99
40 | N#Cc1ccc(F)c(CNc2ccc(F)cc2OCCO)c1 | -1.485
41 | COc1cc2c(cc1CNC(=O)C(C)n1ccnc1C(C)C)CCC2 (stereo not given) | 59.1
42 | Clc1snnc1CN1CCCCC1Cn1cccn1 (stereo not given) | -105.5
43 | Cn1cc(CN2C[C@H]3CCC[C@@]3(COCC3CC3)C2)cn1.O=C(O)C(F)(F)F | 51.84
44 | CC(C)(N)CNS(=O)(=O)Cc1cccc2cccnc12.Cl | -113.8
45 | CC(C)(C)c1nccc(C2(c3ccccc3Cl)CCNCC2)n1 | 75.06
46 | Cc1cc(NC(=O)N2CCCC2C(=O)NC2CC2)c2ncccc2c1 (stereo not given) | -118
47 | CCN(CC)CCNC(=O)c1cnc(-c2ccccc2)nc1 | -36.61
48 | COCCn1cc(CC(=O)Nc2nc[nH]n2)c2ccccc21 | -106.6

Row | Compound | Percent Effect [%]
49 | CC(C)NC(=O)N1CCN(C(=O)c2ccco2)CC2(CC(=O)N(C)C2)C1 (stereo not given) | -8.212
50 | CCC(O)CN1CCN(C(=O)c2cccc3c2OCC(=O)N3)CC1 (stereo not given) | -136.7
51 | N#Cc1cccc(CNCCC(=O)N2CCc3sccc3C2)c1 | 18.53
52 | O=C(c1cccc2ncccc12)N1CCC(Nc2cccnn2)CC1 | -119.6
53 | COCCN1C[C@@H]2[C@@H](OC)CCN(Cc3ccc(C)o3)[C@@H]2C1.O=C(O)C(F)(F)F.O=C(O)C(F)(F)F | 3.217
54 | c1ccc(CO[C@H]2CO[C@@]3(CCCN(Cc4ccncc4)C3)C2)nc1 | -35.86
55 | Cc1cccc(CN2CCc3ncnc(N4CCN(C)CC4)c3CC2)n1.O=C(O)C(F)(F)F.O=C(O)C(F)(F)F | -236.1
56 | Fc1ccc(C2CN(CCc3ccncc3)CCO2)cc1 (stereo not given) | -59.94
57 | COC1CN(C(=O)Cc2cccs2)CCC(=O)N(C)c2ccccc21 (stereo not given) | -19.51
58 | O=C(CNCC1(O)CCCN(Cc2cccc(F)c2F)C1=O)NC1CC1 (stereo not given) | -101.8
59 | CN(Cc1ccncc1)CC1CCCN(CCc2ccc(Cl)cc2)C1 (stereo not given) | -30.31
60 | COc1ccc(C(=O)C2CCCN(Cc3ccncc3)C2)c(OC)c1 (stereo not given) | -20.34
61 | CCC(NCc1ccccc1)c1ccccc1OCC(=O)NC (stereo not given) | 63.6
62 | COc1ccc(C(=O)N2CCC(Nc3cccnn3)CC2)cn1 | -79.23
63 | CN(Cc1ccco1)Cc1cncc2c1CCN(S(C)(=O)=O)C2.Cl.Cl | -71.86
64 | CN(Cc1cnc(N)nc1)CC1CCCN(CCc2ccc(Cl)cc2)C1 (stereo not given) | -42.11
65 | CC(O)CNc1nc(-c2cccnc2)nc2c1CCC2 (stereo not given) | -47.48
66 | CCN1CCN(c2ccc(F)cc2C(C)NCc2cscn2)CC1 (stereo not given) | 80.23
67 | Cc1nn(C)c2nc(N3CCCC3c3nccs3)sc12 (stereo not given) | -63.74
68 | CS(=O)(=O)NCc1ncn2c1CN(C(=O)C1CCCCC1)CCC2 | -51.87
69 | O=C(CSc1ccc2c(c1)OCCO2)NS(=O)(=O)c1ccccc1Br | -14.98
70 | Cc1nc(CCNC(=O)NCC(c2ccco2)N(C)C)cs1 (stereo not given) | -71.79
